Data from PubChem BioAssay (EPA / NIEHS).
Calls of active or inactive are those of the source. The calls were made as follows: active = hit-call score of the fitted dose curve at least 0.9, where 1 is the maximum; inactive = score below 0.9.

Test: ATG_NF_kB_CIS: Attagene CIS-FACTORIAL HepG2 Assay for human Nuclear Factor Kappa B (NF-kB) (AID 2282991)
Conditions: HepG2 Attagene cis-factorial NF-kB reporter mRNA; actives raise or lower the signal
How it was run: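 Fluorescence of labelled RT-PCR products separated by capillary electrophoresis gives reporter mRNA levels from transfected HepG2 cells exposed 24 h; values are fitted in both directions relative to DMSO.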

| Structure (SMILES) | outcome | AC50 |
| --- | --- | --- |
| OCCCCl | inactive | – |
| Nc1c(Br)cc([N+](=O)[O-])cc1Br | inactive | – |
| CCCCCCCCCCCCCC[P+](CCCC)(CCCC)CCCC | inactive | – |
| Oc1ccc2c(c1)CCC2 | inactive | – |
| CCOC(=O)CC(=O)C(F)(F)C(F)(F)F | inactive | – |
| CN(C)C(C)(C)CO | inactive | – |
| C=CC(=O)OCC(F)(F)C(F)(F)C(F)(F)COC(=O)C=C | – | 15.9 µM (active) |
| CO[Si](C)(CCC(F)(F)C(F)(F)C(F)(F)C(F)(F)C(F)(F)C(F)(F)F)OC | inactive | – |
| O=S(=O)(OCC(F)(F)F)C(F)(F)C(F)(F)C(F)(F)C(F)(F)F | – | 62.7 µM (active) |
| O=C(O)C(F)(F)C(F)(F)C(F)(F)OC(F)(F)F | inactive | – |
| CCOC(=O)C1CC(=O)C(=C(O)C2CC2)C(=O)C1 (stereo unspecified) | inactive | – |
| Cc1ccc(O)c(-n2nc3ccccc3n2)c1 | inactive | – |
| CCCCOC(=O)C(C)O (stereo unspecified) | inactive | – |
| CCN(CC)c1ccc(N=Nc2ccccc2)cc1 | inactive | – |

Test: ATG_NRF2_ARE_CIS: Attagene CIS-FACTORIAL HepG2 Assay for human Nuclear Factor Erythroid 2 Related Factor 2 (NFR2) response to Antioxidant Response Elements (ARE) (AID 2282992)
Conditions: HepG2 Attagene ARE/NRF2 reporter, transcription factor activity; actives raise or lower the signal
How it was run: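 Cis-factorial assay: transfected HepG2 reporter library, 24 h dosing, mRNA readout via RT-PCR/CE; DMSO-referenced bidirectional analysis.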

| Structure (SMILES) | outcome | AC50 |
| --- | --- | --- |
| CN1CN(C)CN(C)C1 | inactive | – |
| Cc1ccc2c(c1)OCC(=O)CO2 | inactive | – |
| C=CC(=O)OCC(F)(F)C(F)(F)C(F)(F)C(F)(F)C(F)(F)C(F)(F)C(F)(F)C(F)F | – | 58.2 µM (active) |
| C[Si](Cl)(Cl)CCC(F)(F)C(F)(F)C(F)(F)C(F)(F)C(F)(F)C(F)(F)F | inactive | – |
| CSc1ccc(O)cc1C | inactive | – |
| CCC(=O)OC(C)c1ccccc1 (stereo unspecified) | inactive | – |
| CCCCCCCCCCCCCCCCC | inactive | – |
| FC(F)(F)C(F)(F)C(F)(F)CC1CO1 (stereo unspecified) | inactive | – |
| CCCCCCCC/C=C\CCCCCCCC(=O)OCC(O)CO (stereo unspecified) | – | 68.4 µM (active) |
| C=C(C)CCCC | inactive | – |
| OCCCC(F)(F)C(F)(F)C(F)(F)C(F)(F)C(F)(F)C(F)(F)C(F)(F)C(F)(F)F | inactive | – |
| CNS(=O)(=O)C(F)(F)C(F)(F)C(F)(F)C(F)(F)C(F)(F)C(F)(F)C(F)(F)C(F)(F)F | inactive | – |
| CCOC(C=C(C)CCC=C(C)C)OCC | – | 46.5 µM (active) |
| CCCCCCCC/C=C\CCCCCCCC(=O)N(C)CC(=O)O | inactive | – |
| O=C1c2ccccc2C(=O)c2c(Cl)cccc21 | inactive | – |
| O=C(O)CCC(F)(F)C(F)(F)C(F)(F)F | inactive | – |
| CC(C)CC=C(C=O)c1ccccc1 | – | 71.8 µM (active) |
| O=C(Cl)C(F)(F)C(F)(F)C(F)(F)C(F)(F)C(F)(F)C(F)(F)F | – | 154 µM (active) |
| OCC(O)CC(F)(F)C(F)(F)C(F)(F)C(F)(F)C(F)(F)C(F)(F)C(F)(F)C(F)(F)F (stereo unspecified) | inactive | – |

| Structure (SMILES) | outcome | AC50 |
| --- | --- | --- |
| CCOC(=O)CCC(C)=O | inactive | – |
| CCC(C)CO (stereo unspecified) | inactive | – |
| NC(=O)C(F)(F)C(F)(F)C(F)(F)F | inactive | – |
| OCCCCl | inactive | – |
| Nc1c(Br)cc([N+](=O)[O-])cc1Br | – | 27.4 µM (active) |
| CCCCCCCCCCCCCC[P+](CCCC)(CCCC)CCCC | – | 0.719 µM (active) |
| Cc1ccc([N+](=O)[O-])c(C)c1 | inactive | – |
| Oc1ccc2c(c1)CCC2 | inactive | – |
| CCOC(=O)CC(=O)C(F)(F)C(F)(F)F | inactive | – |
| CN(C)C(C)(C)CO | inactive | – |
| C=CC(=O)OCC(F)(F)C(F)(F)C(F)(F)COC(=O)C=C | – | 12.7 µM (active) |
| CO[Si](C)(CCC(F)(F)C(F)(F)C(F)(F)C(F)(F)C(F)(F)C(F)(F)F)OC | inactive | – |
| O=S(=O)(OCC(F)(F)F)C(F)(F)C(F)(F)C(F)(F)C(F)(F)F | – | 45.6 µM (active) |
| O=C(O)C(F)(F)C(F)(F)C(F)(F)OC(F)(F)F | inactive | – |
| CCOC(=O)C1CC(=O)C(=C(O)C2CC2)C(=O)C1 (stereo unspecified) | inactive | – |
| Cc1ccc(O)c(-n2nc3ccccc3n2)c1 | – | 4.95 µM (active) |
| CCCCOC(=O)C(C)O (stereo unspecified) | inactive | – |
| CCN(CC)c1ccc(N=Nc2ccccc2)cc1 | – | 3.86 µM (active) |
